Data published in the supplement of paper PMC7595190.

Experiments:
[1] = system: CMK; experiment: CellTox Green cytotoxicity fluorescence relative to DMSO vehicle (fold of vehicle RFU); higher = more cell death (loss of membrane integrity), active = 2 or more
How it was run: (§1)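 Three cell lines, MV4-11, CMK and Kasumi-1, were seeded at 4.0 × 10^4 cells per well into 96-well black optical-bottom plates containing CellTox Green reagent from the start. Compounds from the Selleckchem apoptosis library were diluted in DMSO, added one at a time at final 0.01, 0.1 or 1 µM with 0.1% DMSO as vehicle, and incubated at 37 °C in 5% CO2. Readings at 24, 48 and 72 h used excitation at 485 nm and emission at 520 nm. Values give cytotoxicity, taken as loss of membrane integrity, as fluorescence in fold of the DMSO vehicle.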

[2] = system: Kasumi-1; experiment: as above
How it was run: as §1

Measured: CellTox Green cytotoxicity fluorescence

CN[C@@H]1C[C@H]2O[C@@](C)([C@@H]1OC)n1c3ccccc3c3c4c(c5c6ccccc6n2c5c31)C(=O)NC4 [Staurosporine]
active: [2]; 1 µM, 48 h 2.08 | [2]; 1 µM, 72 h 2.12
inactive: [1]; 0.01 µM, 24 h 0.96 | [1]; 0.01 µM, 48 h 0.998 | [1]; 0.01 µM, 72 h 1.07 | [1]; 0.1 µM, 24 h 1.01 | [1]; 0.1 µM, 48 h 1.29 | [1]; 0.1 µM, 72 h 1.4 | [1]; 1 µM, 24 h 1.1 | [1]; 1 µM, 48 h 1.45 | [1]; 1 µM, 72 h 1.29 | [2]; 0.01 µM, 24 h 0.984 | [2]; 0.01 µM, 48 h 1.18 | [2]; 0.01 µM, 72 h 1.24 | [2]; 0.1 µM, 24 h 1.08 | [2]; 0.1 µM, 48 h 1.54 | [2]; 0.1 µM, 72 h 1.74 | [2]; 1 µM, 24 h 1.67

Cc1cc2c(C(C)C)c(O)c(O)c(C=O)c2c(O)c1-c1c(C)cc2c(C(C)C)c(O)c(O)c(C=O)c2c1O
inactive: [1]; 0.01 µM, 24 h 0.986 | [1]; 0.01 µM, 48 h 0.967 | [1]; 0.01 µM, 72 h 0.952 | [1]; 0.1 µM, 24 h 0.998 | [1]; 0.1 µM, 48 h 0.982 | [1]; 0.1 µM, 72 h 0.961 | [1]; 1 µM, 24 h 0.986 | [1]; 1 µM, 48 h 0.979 | [1]; 1 µM, 72 h 0.85 | [2]; 0.01 µM, 24 h 0.96 | [2]; 0.01 µM, 48 h 0.957 | [2]; 0.01 µM, 72 h 0.955 | [2]; 0.1 µM, 24 h 0.99 | [2]; 0.1 µM, 48 h 0.973 | [2]; 0.1 µM, 72 h 0.975 | [2]; 1 µM, 24 h 0.98 | [2]; 1 µM, 48 h 0.966 | [2]; 1 µM, 72 h 0.978

Cn1c(COP(=O)(NCCBr)NCCBr)cnc1[N+](=O)[O-]
inactive: [1]; 0.01 µM, 24 h 0.974 | [1]; 0.01 µM, 48 h 0.98 | [1]; 0.01 µM, 72 h 0.991 | [1]; 0.1 µM, 24 h 0.972 | [1]; 0.1 µM, 48 h 0.996 | [1]; 0.1 µM, 72 h 1.07 | [1]; 1 µM, 24 h 0.975 | [1]; 1 µM, 48 h 1.24 | [1]; 1 µM, 72 h 1.89 | [2]; 0.01 µM, 24 h 1.03 | [2]; 0.01 µM, 48 h 0.968 | [2]; 0.01 µM, 72 h 0.958 | [2]; 0.1 µM, 24 h 0.962 | [2]; 0.1 µM, 48 h 0.956 | [2]; 0.1 µM, 72 h 0.952 | [2]; 1 µM, 24 h 0.977 | [2]; 1 µM, 48 h 0.974 | [2]; 1 µM, 72 h 0.977

O=C(O)C(=O)c1cn(Cc2ccccc2)c2ccc(-c3ccc(OC(F)(F)F)cc3)cc12 [Tiplaxtinin]
inactive: [1]; 0.01 µM, 24 h 1.02 | [1]; 0.01 µM, 48 h 1.01 | [1]; 0.01 µM, 72 h 1 | [1]; 0.1 µM, 24 h 1.01 | [1]; 0.1 µM, 48 h 1.02 | [1]; 0.1 µM, 72 h 0.987 | [1]; 1 µM, 24 h 0.968 | [1]; 1 µM, 48 h 0.972 | [1]; 1 µM, 72 h 0.943 | [2]; 0.01 µM, 24 h 1.02 | [2]; 0.01 µM, 48 h 1.01 | [2]; 0.01 µM, 72 h 1.03 | [2]; 0.1 µM, 24 h 1.02 | [2]; 0.1 µM, 48 h 1.02 | [2]; 0.1 µM, 72 h 1.03 | [2]; 1 µM, 24 h 0.968 | [2]; 1 µM, 48 h 0.983 | [2]; 1 µM, 72 h 0.973

O=c1[nH]c2ccccc2n1C1CCN(Cc2ccc(-c3[nH]c4cc5ncnc5cc4nc3-c3ccccc3)cc2)CC1
inactive: [1]; 0.01 µM, 24 h 1.02 | [1]; 0.01 µM, 48 h 0.991 | [1]; 0.01 µM, 72 h 0.913 | [1]; 0.1 µM, 24 h 0.983 | [1]; 0.1 µM, 48 h 0.97 | [1]; 0.1 µM, 72 h 0.906 | [1]; 1 µM, 24 h 0.966 | [1]; 1 µM, 48 h 0.967 | [1]; 1 µM, 72 h 0.949 | [2]; 0.01 µM, 24 h 0.972 | [2]; 0.01 µM, 48 h 0.961 | [2]; 0.01 µM, 72 h 0.96 | [2]; 0.1 µM, 24 h 0.969 | [2]; 0.1 µM, 48 h 0.99 | [2]; 0.1 µM, 72 h 0.958 | [2]; 1 µM, 24 h 1.08 | [2]; 1 µM, 48 h 1.29 | [2]; 1 µM, 72 h 1.35
